Calls of active or inactive are those of the source. Rule for the calls: active = hit-call score of the fitted dose curve at least 0.9, where 1 is the maximum; inactive = score below 0.9.
Each compound was assayed against Bile acid receptor (Homo sapiens) (UniProt Q96RI1) (assay: ATG_IR1_CIS: Attagene CIS-FACTORIAL HepG2 Assay for human Nuclear Receptor Subfamily 1 Group H Member 4 (NR1H4), IR1 submotif (AID 2282946)). Conditions: IR1 reporter transcription, actives raise or lower the signal.
Procedure: ATG_CIS is a cell-based, multiplexed-readout assay that uses HepG2, a human liver cell line, with measurements taken at 24 hours after chemical dosing in a 24-well plate.ATG_IR1_CIS is one of 52 assay component(s) measured or calculated from the ATG_CIS assay. It is designed to make measurements of mRNA induction, a form of inducible reporter, as detected with fluorescence intensity signals by Reverse transcription polymerase chain reaction (RT-PCR) and Capillary electrophoresis technology.Data from the assay component ATG_IR1_CIS was analyzed into 1 assay endpoint. This assay endpoint, ATG_IR1_CIS, was analyzed with bidirectional fitting relative to DMSO as the negative control and baseline of activity. Using a type of inducible reporter, measures of mRNA for gain or loss-of-signal activity can be used to understand the reporter gene at the transcription factor-level as they relate to the gene NR1H4. Furthermore, this assay endpoint can be referred to as a primary readout, because this assay has produced multiple assay endpoints where this one serves a reporter gene function. To generalize the intended target to other relatable targets, this assay endpoint is annotated to the nuclear receptor intended target family, where the subfamily is non-steroidal.
Human liver HepG2 cells are transiently transfected with multiple reporter transcription units (MRTUs) in 6-well plates using FuGene 6 reagent (Roche; 3 ml FuGene/1 mg DNA). The MRTU constructs are regulated by a cis-regulating element (promoter). […] A major difference between the CIS and TRANS system is that in CIS activities of endogenous TFs are measured, whereas the TRANS assay evaluates changes in activities of exogenous, chimeric NR-Gal4 proteins. […] At the end of 24 hour incubation, total RNA was isolated using TriZol reagent (Invitrogen). The isolated RNA is then reverse-transcribed using oligo(dT) primer and Mo-MLV reverse transcriptase (Invitrogen) with DNAse I (Ambion) treatment for 30 min. The one-tenth of the produced cDNA was amplified by PCR using Taq DNA polymerase (Invitrogen) and two reporter sequence-specific primers. The PCR products were fluorescently labeled by primer extension with 6-arboxyfluorescein (6-FAM) 5'-labeled reporter sequence-specific primer (2 min at 95 C, 20 s at 68 C and 10 min at 72 C) and these products were digested with 5U of HpaI (New England Biolabs) for 2h at 37 C. The fragments were purified using Qiaquick PCR columns (Qiagen), analyzed on an ABI 3130xL genetic analyzer (Applied Biosystems) with peak positions identified by using a set of X-rhodamine (ROX)-labeled MapMarker1000 molecular weight standards (BioVentures). The raw capillary electrophoresis data was processed using Attagraph software (Attagene).

Chain of Bile acid receptor (Homo sapiens) (Q96RI1 whole entry, looked up): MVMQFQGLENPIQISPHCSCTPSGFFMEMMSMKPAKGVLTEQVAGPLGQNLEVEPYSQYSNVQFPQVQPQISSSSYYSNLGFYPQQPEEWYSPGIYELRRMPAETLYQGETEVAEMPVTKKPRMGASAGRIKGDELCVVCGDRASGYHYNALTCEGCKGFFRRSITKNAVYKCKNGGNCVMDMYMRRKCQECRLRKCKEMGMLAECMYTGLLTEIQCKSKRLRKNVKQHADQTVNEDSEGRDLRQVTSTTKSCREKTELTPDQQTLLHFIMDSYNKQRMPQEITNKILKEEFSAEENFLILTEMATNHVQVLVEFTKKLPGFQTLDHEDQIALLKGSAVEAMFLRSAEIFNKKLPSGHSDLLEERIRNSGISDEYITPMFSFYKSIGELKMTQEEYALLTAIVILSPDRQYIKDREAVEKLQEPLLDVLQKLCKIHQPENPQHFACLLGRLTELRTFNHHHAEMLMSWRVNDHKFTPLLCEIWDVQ

SMILES | outcome | AC50
Cc1ccc([N+](=O)[O-])c(C)c1 | inactive | 
Cc1cnccn1 | inactive | 
COCCOCCC[Si](C)(O[Si](C)(C)C)O[Si](C)(C)C |  | 51 µM (active)
Oc1ccc(C2(c3ccc(O)c(C4CCCCC4)c3)CCCCC2)cc1C1CCCCC1 | inactive | 
O=C(O)C(F)(F)C(F)(F)C(F)(F)OC(F)(C(F)(F)F)C(F)(F)F | inactive | 
COc1ccccc1C=O | inactive | 
CCc1cccc(C)c1N(C(=O)C(=O)O)C(C)COC (stereo not given) | inactive | 
O=c1[nH]cccc1O | inactive | 
C=C(C)CCCC | inactive | 
CC(=O)C=O | inactive | 
CCCCCCCCCCCCCC[P+](CCCC)(CCCC)CCCC | inactive | 
NC(=O)C(F)(F)C(F)(F)C(F)(F)C(F)F | inactive | 
CCCCOC(=O)[C@H](C)O | inactive | 
CCC(C)CO (stereo not given) | inactive | 
NC(=O)C(F)(F)C(F)(F)C(F)(F)C(F)(F)C(N)=O | inactive | 
O=C(O)C(F)(F)C(F)(F)C(F)(F)C(F)(F)C(F)(F)C(F)(F)C(F)F | inactive | 
OC(O)C(F)(F)C(F)(F)F | inactive | 
O=C=Nc1cccc2c(N=C=O)cccc12 | inactive | 
Cc1cc(C)c(O)c(C(C)(C)C)c1 | inactive | 
O=C1C=CC(=O)N1c1ccc(Cc2ccc(N3C(=O)C=CC3=O)cc2)cc1 | inactive | 

SMILES | outcome | AC50
C#CC(O)CCC (stereo not given) | inactive | 
Brc1nc2ccccc2s1 | inactive | 
CCOC(=O)C1CC(=O)C(=C(O)C2CC2)C(=O)C1 (stereo not given) | inactive | 
CC(=O)c1ccccc1N | inactive | 
CCCCCCCCCCCCCCCCC | inactive | 
Cc1ccc2c(c1)OCC(=O)CO2 | inactive | 
CCOC(OCC)OCC | inactive | 
N#CCCOCCC#N | inactive | 
c1ccc(C[P+](c2ccccc2)(c2ccccc2)c2ccccc2)cc1 | inactive | 
O=C(O)CCC(F)(F)C(F)(F)C(F)(F)C(F)(F)C(F)(F)C(F)(F)C(F)(F)F | inactive | 
Nc1cc([N+](=O)[O-])cc(Cl)c1O | inactive | 
CC(O)C#CC(C)O (stereo not given) |  | 67.7 µM (active)
CCCC(=O)OCC(COC(=O)CCC)OC(=O)CCC | inactive | 
CCN(CC)c1ccc(C=O)cc1 | inactive | 
Cc1cccc(C)n1 | inactive | 
NC(=O)C(F)(F)C(F)(F)C(F)(F)F | inactive | 
Cc1ccc(S(=O)(=O)C(I)I)cc1 |  | 42.7 µM (active)
CCOC(=O)CCC(C)=O | inactive | 
CSc1ccc(O)cc1C | inactive | 
NS(=O)(=O)C(F)(F)C(F)(F)C(F)(F)C(F)(F)C(F)(F)C(F)(F)F | inactive | 

Source: PubChem BioAssay (EPA / NIEHS)
